# Results from PMC4336329 (PLoS ONE, 2015).
# Screen size: about 310,000 compounds; about 2,200 (0.71%) showed an effect of 50% or more. The effect is printed as a negative number. Shown is part of a subset that was picked to be rich in strong results.
# Molecular target: human ether-à-go-go-related gene (hERG) potassium channel (human, UniProt Q12809)
# Assay: primary screen, population patch clamp on CHO cells stably expressing hERG; higher = less effect of the substance
# Chain of human ether-à-go-go-related gene (hERG) potassium channel (Q12809 whole entry, looked up): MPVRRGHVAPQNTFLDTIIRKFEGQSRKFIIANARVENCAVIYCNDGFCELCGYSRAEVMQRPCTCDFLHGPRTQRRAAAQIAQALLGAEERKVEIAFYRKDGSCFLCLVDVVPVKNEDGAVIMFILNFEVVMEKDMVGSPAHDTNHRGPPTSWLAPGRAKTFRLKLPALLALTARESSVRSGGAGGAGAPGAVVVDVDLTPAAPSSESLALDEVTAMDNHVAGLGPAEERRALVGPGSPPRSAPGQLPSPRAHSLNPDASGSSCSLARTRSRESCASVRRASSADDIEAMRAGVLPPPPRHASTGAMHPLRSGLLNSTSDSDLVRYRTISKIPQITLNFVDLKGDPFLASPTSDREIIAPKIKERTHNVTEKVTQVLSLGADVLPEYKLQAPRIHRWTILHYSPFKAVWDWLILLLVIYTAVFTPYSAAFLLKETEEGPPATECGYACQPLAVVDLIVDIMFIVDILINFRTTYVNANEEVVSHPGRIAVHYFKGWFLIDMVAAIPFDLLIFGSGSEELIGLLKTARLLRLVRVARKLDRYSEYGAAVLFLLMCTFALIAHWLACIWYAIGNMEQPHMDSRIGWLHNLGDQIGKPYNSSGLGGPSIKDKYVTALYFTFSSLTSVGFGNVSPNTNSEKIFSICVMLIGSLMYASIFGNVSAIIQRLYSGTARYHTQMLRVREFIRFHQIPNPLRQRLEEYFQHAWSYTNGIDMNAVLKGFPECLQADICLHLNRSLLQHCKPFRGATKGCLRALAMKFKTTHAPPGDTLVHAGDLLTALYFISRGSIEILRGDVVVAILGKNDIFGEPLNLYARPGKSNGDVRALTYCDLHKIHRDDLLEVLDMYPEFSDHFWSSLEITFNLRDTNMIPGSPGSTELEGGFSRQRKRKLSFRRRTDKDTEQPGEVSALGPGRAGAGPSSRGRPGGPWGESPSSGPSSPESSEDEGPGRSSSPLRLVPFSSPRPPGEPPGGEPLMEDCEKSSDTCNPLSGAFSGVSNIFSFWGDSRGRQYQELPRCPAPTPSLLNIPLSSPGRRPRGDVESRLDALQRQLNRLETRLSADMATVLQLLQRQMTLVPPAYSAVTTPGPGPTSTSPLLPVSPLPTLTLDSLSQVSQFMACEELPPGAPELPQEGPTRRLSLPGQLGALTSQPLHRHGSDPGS
row,SMILES,"hERG current change (%, negative = inhibition) at 1uM"
1,COc1ccc(-n2c(-c3ccccc3)c[n+]3c2CCC3)cc1.[Br-],6.43%
2,CC1CCC(C(C)C)C(OC(=O)C[n+]2cc(-c3ccc(Cl)cc3)n3c2CCCCC3)C1.[Cl-] (stereo not drawn),-19.9%
3,CC(C)C(NC(=O)C1CCCCC1)C(=O)N1CCN(c2ccc(F)cc2)CC1 (stereo not drawn),-32.1%
4,COc1cccc(NC(=O)NCCN2CCCCC2)c1,4.59%
5,Cn1c(SCC(=O)Nc2ccc3c(c2)OCCO3)nnc1-c1ccccn1,6.5%
6,CCN(c1ccccc1)S(=O)(=O)c1ccc(F)cc1,8.48%
7,CCn1c(/C=C/N(C(C)=O)c2ccccc2)[n+](CCCS(=O)(=O)[O-])c2cc(Cl)c(Cl)cc21,10.6%
8,CC(C)Oc1ccc(N2CC(C(=O)Nc3ccc(N4CCOCC4)cc3)CC2=O)cc1 (stereo not drawn),24.6%
9,COc1ccc(CCNC(=O)Nc2ccc(F)cc2F)cc1OC,15.8%
10,COCCN(C(=O)CSc1nc2ccccc2c(=O)n1CC(C)C)c1c(N)n(Cc2ccccc2)c(=O)[nH]c1=O,11.8%
11,COc1ccc(OC)c(NC(=O)COC(=O)C2CCN(C(=O)c3ccc(Cl)cc3)CC2)c1,-49.1%
12,NC(=O)c1sc2nc(N3CCCCC3)c3c(c2c1N)CCCC3,4.86%
13,O=C(CN1CCCC1)Nc1ccccc1C(=O)c1ccccc1,10.5%
14,CCOC(=O)c1ccc(NC(=S)N(CCCN2CCCCCC2)Cc2ccco2)cc1,-31.7%
15,Brc1ccc(CN2CCN(Cc3c[nH]c4ccccc34)CC2)cc1.O=C(O)C(=O)O,-22%
16,COc1cccc(NC(=O)NCCCN2CCN(c3ccc(F)cc3)CC2)c1,-51%
17,Cc1oc(-c2cccc(Cl)c2)nc1CN1CCC(C(=O)NC2CC2)CC1,14.6%
18,CCN1CCN(c2ccc(S(=O)(=O)N3CCCCC3)cc2NC(=O)/C=C/c2ccc([N+](=O)[O-])cc2)CC1,6.53%
19,CCOc1cc(C(=O)NCCc2ccc(S(N)(=O)=O)cc2)cc(OCC)c1OCC,3.65%
20,O=C1NC(Cc2ccccc2)C(=O)N1CC(=O)N1CCCc2ccccc21 (stereo not drawn),5.14%
21,COc1ccc(NC(=S)N(CCCN2CCCCC2)Cc2cccs2)cc1,-50.1%

row,SMILES,"hERG current change (%, negative = inhibition) at 1uM"
1,CCN(CC)CCOC(=O)C(Cc1cccc2ccccc12)CC1CCCO1.O=C(O)C(=O)O (stereo not drawn),-20.2%
2,O=C(Cn1cnc2ccccc21)Nc1ccc(F)c(F)c1,3.75%
3,Cc1ccc(Nc2nc(N)nc(CN3CCN(Cc4ccc5c(c4)OCO5)CC3)n2)c(C)c1,-70.5%
4,CCOC(=O)c1cnc2ccc(C(=O)OC)cc2c1NCCc1ccc(OC)c(OC)c1,0.861%
5,CN(CC1CCCN(CCc2ccc(Cl)cc2)C1)C(=O)C(=O)c1ccco1 (stereo not drawn),-72.5%
6,CCOC(=O)c1c(NC(=O)CN2CCOCC2)sc2c1CC(C)(C)OC2,11.7%
7,COc1ccc(NC(=O)CCN2CCN(S(=O)(=O)c3ccc(Cl)cc3)CC2)cc1,2.03%
8,CCOc1ccc2[nH]c(O)c(NC(C)=O)c2c1,5.98%
9,CCN(CC)c1ccc(NC(=O)CN2CCN(CC(=O)Nc3ccc(F)cc3)CC2)cc1,-84.5%
10,CCCCCCS(=O)[C@H]1CS(=O)(=O)C[C@@H]1S(=O)CCCCCC (stereo partly drawn),-25.8%
11,C=CCNC(=O)NS(=O)(=O)c1ccc(C)cc1,16.6%
12,COc1cc2[nH]c3ccccc3c2cc1C,10.5%
13,CCCCCc1nnc(NC(=O)C2=COCCO2)s1,6.91%
14,CCc1ccc2[nH]c(=O)c(CN(CCN(CC)CC)C(=O)NC3CCCCC3)cc2c1,-51.5%
15,CC(C)OCCCNC(=O)c1c(N)n(CC2CCCO2)c2nc3ccccc3nc12 (stereo not drawn),6.34%
16,COc1cccc(-c2nc(CS(=O)(=O)CC(=O)NCCCN3CCc4ccccc4C3)c(C)o2)c1,-56.3%
17,Cc1nnc(NC(=O)CSc2ccc(-c3ccc(Cl)cc3)nn2)s1,12.4%
18,CCN1CCN(c2ccc([N+](=O)[O-])cc2C#N)CC1,-49.8%
19,CCn1ccnc1CN1CCC(CO)(CCOc2ccccc2)CC1,13.1%
20,FC(F)(F)c1ccc(-c2noc(CN3CCCN(C4CCCCC4)CC3)n2)cc1,-75.3%
21,CCOC(=O)C1=C(Cc2ccc(F)cc2)C(=O)c2ccccc2C1=O,6.27%
